# GPR151 activ = activators of human GPR151; PathHunter beta-arrestin GPR151 cells, luminescence; Q8TDV0; actives 1% (n = 650,000); activation, % at 11.2 µM; in the data active means activation above about 4.9%
# Target sequence (Q8TDV0 whole entry, looked up): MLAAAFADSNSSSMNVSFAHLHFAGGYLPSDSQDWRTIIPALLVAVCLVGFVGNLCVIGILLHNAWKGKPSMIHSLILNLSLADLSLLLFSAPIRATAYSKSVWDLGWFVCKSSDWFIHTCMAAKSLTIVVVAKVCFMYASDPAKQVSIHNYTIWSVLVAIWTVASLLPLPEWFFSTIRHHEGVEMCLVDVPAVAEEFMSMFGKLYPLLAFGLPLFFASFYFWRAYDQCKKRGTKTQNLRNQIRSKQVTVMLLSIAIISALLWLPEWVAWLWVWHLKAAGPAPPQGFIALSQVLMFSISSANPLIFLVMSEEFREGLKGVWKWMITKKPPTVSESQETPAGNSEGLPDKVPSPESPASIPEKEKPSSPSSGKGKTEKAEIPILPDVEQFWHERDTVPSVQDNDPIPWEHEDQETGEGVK
# TEAD-YAP inh = TEAD-YAP interaction inhibition. HEK-TIYL cells, TEAD-Gal4/YAP UAS-luciferase luminescence. inhibition, % at 9.12 µM. actives 1.4% (n = 640,000). AID 1259422; in the data active means inhibition above about 32%
# FBW7 act = human FBW7 E3 ligase activation, primary screen | AlphaScreen FBW7–phospho-cyclin E peptide binding, activator screen | actives 0.13% (n = 650,000) | AID 1259310 | Q969H0 | normalized activity (activation), % at 26.1 µM; in the data active means normalized activity above about 1.9%;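 further: purified mutant Fbw7 with reduced substrate affinity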
# MITF inh = blocks human microphthalmia-associated transcription factor. O75030. AlphaScreen MITF homodimerization, bead proximity signal. inhibition, % at 2.6 µM. actives 0.91% (n = 650,000). AID 1259374; in the data active means inhibition above about 50%
# Hits are given with their value; 0 = inactive; ! = not confirmed by another sample. Sampled rows, rich in hits. Any-hit rate of the full collection: about 3.5%.
SMILES,GPR151 activ,TEAD-YAP inh,FBW7 act,MITF inh
O=C(CCCCC(=O)NNC(=O)CCc1ccccc1)NNC(=O)CCc1ccccc1,0,0,2.3,0
CC(CC(=O)Nc1ccc(F)cc1F)S(=O)(=O)c1ccc2c(c1)OCC(=O)N2 (stereo not drawn),0,0,0,0
C=CCN(CC=C)CCOc1ccccc1OC(C)C,0,0,0,0
COc1cc(C(=O)NCc2ccc(C(=O)NCCc3ccccc3)cc2)cc(OC)c1OC,0,0,0,0
Cc1cc(O)cc(O)c1/C=N/NC(=O)c1cc(-c2ccccc2)n[nH]1,0,33,0,0
COc1cc(CC(=O)OCC(=O)c2ccc(Br)cc2)cc(OC)c1OC,0,59,0,0
Nc1nonc1C(=O)N/N=C/c1ccc(O)cc1O,0,0,0,94.4
Fc1cccc(-c2cnc3ccc(NCCc4cccnc4)nn23)c1,0,65,0,0
O=C1CCCN1CCCNc1ncnc2nc(Nc3ccncn3)[nH]c12,0,0,0,0
c1ccc(CN2CCC(Nc3nc(Nc4ccc(N5CCOCC5)cc4)c4ncn(-c5ccsc5)c4n3)CC2)cc1,0,49,0,0
COc1ccc(-c2csc(NC(=O)c3ccc(S(=O)(=O)N4CCOCC4)cc3)n2)c(OC)c1,0,41,0,0
Cc1nc2c(nnn2Cc2ccccc2)c(=O)n1C,0,0,0,0
O=C(Nc1cccc(-c2ccco2)c1)C1CCN(C2CCOCC2)CC1,0,0,0,0
O=C(O)CCCCCN1C(=O)CSC1=S,0,32.5,0,0
O=C(C1CC(=O)N(c2ccccc2)C1)N1CCN(S(=O)(=O)C2CC2)CC1 (stereo not drawn),0,0,0,0
CC(=O)c1ccc(-c2cc(F)cc3c2OC(CNC(=O)/C=C/c2cccnc2)C3)s1 (stereo not drawn),0,33,0,0
CCOc1ccc(C(=O)n2nc(N)c3cc4cc(OC)ccc4nc32)cc1,0,38,0,0
COc1cc(NC(=O)c2cccc(-n3cc(NC(=O)Nc4ccccc4)cn3)c2)cc(OC)c1OC,0,36.6,0,0
COc1ccc(OCc2cccc(C(=O)O)c2)cc1,0,93.5,0,0
N#Cc1ccccc1NC(=O)c1cc(Br)ccc1Cl,0,0,0,0
Cc1ccccc1NC(=O)N1CCCC1C(=O)NC(C)C (stereo not drawn),0,0,0,0
COc1ccc(S(=O)(=O)N2c3ccc(Br)cc3C(C)=CC2(C)C)cc1,0,55,0,0
CCOC(=O)N1CCC(N(CCN(C)C)C(=S)Nc2cccc(CC)c2)CC1,0,0,0,0
O=C(Nc1ccc(Oc2ccccc2)cc1)c1ccc(F)c([N+](=O)[O-])c1,0,57,0,0
O=C(N/N=C/c1c[nH]c2ccccc12)c1ccncc1,0,0,0,0
SMILES,GPR151 activ,TEAD-YAP inh,FBW7 act,MITF inh
NC1=NC(=O)/C(=C/c2ccc(-c3cccc(C(=O)O)c3)o2)S1,0,70.2,0,0
c1ccc2[nH]c(CNc3nc(N4CCOCC4)nc4c3ncn4-c3ccsc3)nc2c1,0,88.4,0,0
CCOC(=O)C1=C(C)NC2=C(C(=O)CC(c3ccco3)C2)C1c1cccs1 (stereo not drawn),0,63,0,0
CCOc1ccccc1NC(=O)C(C)Oc1ccc(OC)cc1 (stereo not drawn),0,48,0,0
O=C(NCc1ccco1)c1cccn2c(=O)c3cc4ccccc4cc3nc12,0,0,0,0
CC(=O)Nc1ccccc1OCC(=O)c1cc(C)n(CCc2ccc(F)cc2)c1C,0,61,0,0
Cc1cc(N2CCCC2)nc(Nc2ccc(NS(=O)(=O)c3cccc(F)c3)cc2)n1,0,54,0,0
c1ccc2[nH]c(CNc3nc(N4CCOCC4)nc4c3ncn4C3CCCCC3)nc2c1,0,74.1,0,0
CCOc1ccc(CCNC(=O)Cn2ccn3nc(-c4ccc(OC)cc4)cc3c2=O)cc1OCC,0,0,0,0
Oc1ccc(Br)cc1C1CC(c2cccc(Br)c2)=NC(c2ccc(Cl)cc2Cl)N1 (stereo not drawn),0,0,0,0
CC(=O)N1N=C(c2c(-c3ccccc3)c3cc(Br)ccc3[nH]c2=O)CC1c1ccco1 (stereo not drawn),0,0,0,0
CCC1=NN(C(=O)c2ccccc2O)C(O)(c2ccccc2)C1 (stereo not drawn),0,46,0,0
Cc1ccc2sc(-c3ccc(NC4=CC(=O)CC(C)(C)C4)cc3)nc2c1,0,53,0,0
CCOc1ccc(S(=O)(=O)N(CC)CC)c2ccccc12,0,0,0,0
CC(Sc1nnc(-c2ccc(C(C)(C)C)cc2)o1)C(=O)Nc1nccs1 (stereo not drawn),0,52,0,0
Oc1ccccc1CNc1ccc(F)cc1,0,0,0,0
Cc1ccc(C2C3=C(Nc4[nH]c(=O)[nH]c(=O)c42)c2ccccc2C3=O)cc1 (stereo not drawn),0,39,0,0
COCCNC(=O)/C(C#N)=C/c1c(Oc2cc(C)cc(C)c2)nc2c(C)cccn2c1=O,0,0,0,0
CCN1CCN(c2ncc(-c3ccccc3)cc2C=O)CC1,0,36,0,0
CC1CC(C)CN(C(=O)c2ccc(S(=O)(=O)c3cccc(Cl)c3)c([N+](=O)[O-])c2)C1 (stereo not drawn),0,0,0,0
CC(C)NC(=O)N1CCC(c2nnc(C3CC3)s2)CC1,0,0,2.1,0
COc1ccccc1C(c1nnnn1C1CCCCC1)N1CCC(C(N)=O)CC1 (stereo not drawn),0,0,0,0
O=C(NC1CCCC1)c1cc(COc2ccc3ncccc3c2)on1,0,40,0,0
CCCNc1ccc2ncc(-c3cccc(C(C)=O)c3)n2n1,0,34,0,0
CCCn1c2c(c(O)c(C(=O)Nc3cc(Cl)ccc3OC)c1=O)CCCC2,0,0,0,0
SMILES,GPR151 activ,TEAD-YAP inh,FBW7 act,MITF inh
COc1c(C)c2c(c(O)c1C/C=C(\C)CCC(=O)OCCN1CCOCC1)C(=O)OC2,0,48,0,0
COc1cc(/C=C2\SC(N3CCOCC3)=NC2=O)ccc1O,0,54,0,0
O=C(O)CCCC(=O)Nc1ccc(OC(F)(F)F)cc1,0,0,0,0
CN1CCN(c2ncn(-c3ccc(Nc4nccc(-c5cc(C#N)cc(N6CCCC(O)C6)c5)n4)cc3)n2)CC1 (stereo not drawn),0,62,0,0
COc1ccc2nc3oc(C(=O)N4CCOCC4)cc3cc2c1,0,64,0,0
CCOc1ccc(N(C(C)C(=O)Nc2ccc(Cl)cc2C)S(C)(=O)=O)cc1 (stereo not drawn),0,0,0,0
Cc1ccc(O)c(C2=Nc3ccccc3N=C(c3cccc(Br)c3)C2)c1,0,0,0,0
CCOC(=O)C1CCCN(Cc2ccccc2)C1 (stereo not drawn),0,0,0,0
CCCn1cnc2sc(C(=O)N3CC(C)CC(C)C3)c(C)c2c1=O (stereo not drawn),0,0,0,0
CCCCc1ccc(-n2nnnc2SCC(=O)Nc2sccc2C(N)=O)cc1,0,37.0,0,0
CC(=NCCCN1CCOCC1)c1c(C)[nH]n(-c2nc3ccccc3s2)c1=O,0,33!,0,0
O=C(Nc1cc(Cl)ccc1O)c1ccc(Cl)c(C(=O)c2ccc(Cl)cc2)c1,0,33,0,0
O=C(c1ccc2ccccc2c1)C1CCCN(C(=O)c2cn[nH]c2)C1 (stereo not drawn),0,0,0,0
COC(=O)C1=C(C(=O)OC)SC(=C2C(=S)C(C)(C)N(C(=O)CN3C(=O)C4CCCCC4C3=O)c3c(C)cc(C)cc32)S1 (stereo not drawn),0,0,0,0

# Bioassay records deposited in PubChem by The Scripps Research Institute Molecular Screening Center.
